High-throughput results deposited in PubChem BioAssay by The Scripps Research Institute Molecular Screening Center.
hgDAF-12 ag = H. glycines DAF-12 receptor agonists, primary screen, cell-based, luminescence, HEK293, GAL4 fusion, UAS-luciferase | AID 687014, 2013 | activation, % at 6.8 µM | 370,000 compounds, 1.8% hits | HEK293 GAL4-hgDAF12 UAS-luciferase reporter, agonist luminescence; normalized to butyrate control | Nuclear hormone receptor DAF-12 (Heterodera glycines), GAL4 fusion;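 active means activation above a cutoff set at the mean of all screened compounds plus 3 SD, cut at about 10% in these data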;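 further: 0% = DMSO wells and 100% = sodium butyrate wells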
hcDAF12 agonist = H. contortus DAF-12 nuclear receptor activators, primary screen, cell-based, luminescence, HEK293, lit1-tk-luc reporter | AID 652067, 2013 | activation, % at 6.8 µM | HEK293 hcDAF-12 lit1-tk-luc reporter; 0% DMSO, 100% Δ7-dafachronic acid | 370,000 compounds, 1.4% hits;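 active means activation above the mean of all tested compounds plus 3 SD, cut at about 5.5% in these data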;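 further: 100% = response to 3 µM Δ7-dafachronic acid high control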
DAX1 inh-1 = DAX1 (NR0B1) inhibitors, primary screen, cell-based, HEK293, Gal4-DAX1, luciferase luminescence; Nuclear receptor subfamily 0 group B member 1 (Homo sapiens), P51843; 340,000 compounds, 0.99% hits; inhibition, % at 6.75 µM; HEK293 Gal4-DAX1 luciferase reporter; AID 504766, 2011;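 active means inhibition above the mean over all tested compounds plus 3 SD, cut at about 4.2% in these data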;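 further: 0% = DAX1-transfected cells with DMSO and 100% = empty-vector control cells with DMSO; inhibition shows as a rise in luminescence from relieved DAX1 repression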
Target sequence (P51843 207-470 limits assumed): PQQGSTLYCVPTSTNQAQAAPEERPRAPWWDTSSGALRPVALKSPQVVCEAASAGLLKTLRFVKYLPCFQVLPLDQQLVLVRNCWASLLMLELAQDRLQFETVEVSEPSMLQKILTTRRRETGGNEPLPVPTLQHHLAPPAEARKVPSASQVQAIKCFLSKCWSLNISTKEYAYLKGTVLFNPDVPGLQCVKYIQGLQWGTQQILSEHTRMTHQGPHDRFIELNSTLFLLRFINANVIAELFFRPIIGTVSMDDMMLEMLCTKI
DAX1 inh-2 = DAX1 (NR0B1) inhibitors on StAR promoter, primary screen, cell-based, luminescence, SF-1 (NR5A1), full-length DAX-1; HEK293T StAR-luciferase reporter, SF-1/DAX-1 repression relief; inhibition, % at 6.8 µM; 370,000 compounds, 1.1% hits; AID 652010, 2013;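 active means inhibition above the mean over all tested compounds plus 3 SD, cut at about 3.6% in these data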;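 further: 0% = DAX-1 cells with DMSO and 100% = cells lacking DAX-1 with DMSO; higher inhibition means more luminescence from relief of DAX-1 repression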
ssDAF-12 act = S. stercoralis DAF-12 nuclear receptor activators, primary screen, cell-based, luminescence, HEK293, GRIP1 co-expression, lit1-tk-luc. Nuclear hormone receptor DAF-12 (Strongyloides stercoralis). HEK293 ssDAF-12/GRIP1 lit1-tk-luc reporter; % of 3 µM dafachronic acid response. activation, % at 6.8 µM. 370,000 compounds, 1% hits. AID 652126, 2013;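 active means activation above the mean over all tested compounds plus 3 SD, cut at about 0.9% in these data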;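 further: 0% = DMSO-only wells and 100% = 3 µM delta7-dafachronic acid wells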
FXN GAA850 act = FXN promoter activators, primary screen, cell-based, luciferase luminescence, HEK293 lucGAA850. 360,000 compounds, 0.56% hits. activation, % at 6 µM. HEK293 lucGAA850 FXN promoter luciferase reporter, 24 h; percent of 10 µM SAHA response. AID 540364, 2011;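 active means activation above the average of all compounds screened plus 3 SD, cutoff fixed separately per campaign, cut at about 7.5% in these data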;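 further: 0% = DMSO wells and 100% = 10 µM SAHA wells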
* hit, by the source's call; nt = no result given. Hits are enriched below; roughly 4.5% of the tested compounds scored in any of these assays.

SMILES	hgDAF-12 ag	hcDAF12 agonist	DAX1 inh-1	DAX1 inh-2	ssDAF-12 act	FXN GAA850 act
CNc1nc(N)c([N+](=O)[O-])c(Nc2cccc(OC)c2)n1	-1	1	nt	nt	-2	nt
CCn1c(SCC(=O)Nc2ccccc2-c2ccccc2)nnc1-c1ccc(Cl)cc1	0	-2	nt	0	-1	nt
COC(=O)[C@]12C[C@H](CC(=O)NCC34CC5CC(CC(C5)C3)C4)C(=O)N(Cc3cccc4ccccc34)C1=C[C@H](C(C)C)O[C@@H]2C1CC1	-1	1	nt	0	-1	nt
Cc1cccn2c(CN(C)C3CCOC3)c(C(=O)N3CCCCC3)nc12 (stereo not drawn)	-1	1	4.3*	0	-1	0
CN(c1ccc(OCC(=O)NCCc2ccccc2)cc1)S(=O)(=O)c1ccc(Cl)cc1	3	3	0	4.2*	0	1
COC(=O)N1C(=O)[C@](Cc2ccccc2)(c2ccccc2)N1C(=O)OC	0	0	1	1	-2	0
COc1ccc(N(C)S(=O)(=O)c2cccc(C(=O)OCC(=O)c3c(N)n(C)c(=O)n(C)c3=O)c2)cc1	0	-1	-4	-1	2.5*	-3
CCCC1CCC2(CC1)CCC2OC(=S)NCc1cccc(F)c1 (stereo not drawn)	1	-2	nt	nt	-2	nt
CSc1ccccc1C(=O)NC1CCSc2ccccc21 (stereo not drawn)	2	5.7*	-2	0	1	3
COCCNC(=O)CN(C(=O)Cn1nnc2ccccc21)c1ccc(C)cc1	-3	1	4.5*	1	0	0
Cc1cc(C(=O)NN)c(C)o1	5	1	6.2*	1	-1	5
Clc1ccc(-c2cn(-c3nc4ccccc4s3)nn2)cc1	2	5.7*	nt	1	0	nt
COc1ccc(C(=O)C(C)OC(=O)COc2ccccc2)cc1 (stereo not drawn)	-3	0	0	3.8*	-1	2
O=C(NNC1CC(=O)N(c2ccc(Cl)cc2)C1=O)c1ccccn1 (stereo not drawn)	10	3	-1	1	0.9*	2
C=CCN=C1S/C(=C\c2ccc(N(C)C)cc2)C(=O)N1CC=C	3	-1	4.7*	1	-1	7
Cc1ccc(/C=C/C(=O)Nc2nccs2)o1	7	2	3	2	-1	3
c1cncc(CN2CCN(c3cc(-c4cnc5ccccc5c4)nc4ccnn34)CC2)c1	3	-1	nt	-1	-2	-2
CC1(C)C2CCC(CN)C1C2 (stereo not drawn)	4	-2	5.3*	0	-1	0
COc1ccc(Br)c(-c2nnc(CS(=O)(=O)c3ccccc3)o2)c1	11*	0	0	1	-1	7
NC(=O)C1CCN(C(=O)Nc2csc3ccccc23)CC1	1	2	nt	0	1.0*	0
Cc1ccc(S(=O)(=O)c2nc(-c3ccccc3)oc2NCCCN2CCOCC2)cc1	11*	-1	1	0	-1	4
Cc1cc2nc(C3CCCCC3)c(Cc3ccccc3C(F)(F)F)n2c(C)c1Br	2	-1	nt	0	0	nt
C=CCNc1oc(/C=C/c2ccccc2)nc1C#N	9	5	3	3.9*	0.9*	5
CCCC[C@@H]1C(=O)N2N=Cc3cc4ccccc4cc3[C@H]2N2N=Cc3cc4ccccc4cc3[C@@H]12	-6	5	nt	-3	-1	nt
C[C@@H]1CN([C@@H](C)CO)C(=O)CCCn2nncc2CO[C@@H]1CN(C)C(=O)Nc1ccnc(N2CCOCC2)c1	0	0	6.2*	1	-1	1
SMILES	hgDAF-12 ag	hcDAF12 agonist	DAX1 inh-1	DAX1 inh-2	ssDAF-12 act	FXN GAA850 act
c1ccc(CNC2CCC23CCC(c2ccccc2)CC3)cc1 (stereo not drawn)	0	-2	nt	0	-2	nt
CC(C)Oc1ccc(CCNC(=O)CC2C(=O)NCCN2C)cc1 (stereo not drawn)	-1	-1	4.4*	2	-1	1
Cc1noc(C)c1C(=O)OCC(=O)/C=C1/N(C)c2ccccc2C1(C)C	4	-1	5.9*	0	-1	0
COC(=O)C1=C(C)N(Cc2cccc(C(F)(F)F)c2)C(=NCC2CC2)NC1c1ccc(F)cc1 (stereo not drawn)	2	2	nt	3	0	nt
O=C(Nc1cccc(Cl)c1)c1ccccc1NC(=O)C1CCCCC1C(=O)O (stereo not drawn)	11*	2	1	0	0	4
CCOc1ccccc1-n1nnnc1SCc1nc2ccccc2s1	6	4	1	2	3.6*	6
O=C(CSc1nc2ccccc2[nH]1)c1ccc2c(c1)OCO2	5	-1	6.0*	0	-1	0
COc1ccccc1Nc1nnc(SCc2cc(=O)n3cc(C)ccc3n2)s1	-5	-4	0	-1	-2	1
Fc1ccccc1N1CCN(C2CCN(Cc3c[nH]c4ccccc34)CC2)CC1	1	3	0	0	1.3*	1
CCC1CCC/C1=N\NC(=O)c1ccccc1C (stereo not drawn)	5	2	5.3*	0	0	2
CCNC(=O)NC(=O)COC(=O)c1ccccc1SCC(=O)NC(=O)NCC	12*	7.9*	0	3.9*	2.3*	0
CCOC(=O)C(NC(=O)Nc1ncccn1)(Oc1ccccc1)C(F)(F)F (stereo not drawn)	4	-1	1	4.2*	-1	0
CCOC(=O)c1c(C)[nH]c(C(=O)C(C)Cl)c1C (stereo not drawn)	-4	-2	0	-2	-2	-1
CN(C)c1ccc(/C=C/C(=O)c2ccccc2O)cc1	11*	1	5.8*	2	0	5
COC(=O)c1sccc1N/N=C/c1cccc(Oc2ccccc2)c1	11*	1	2	2	-1	0
CCOC(=O)c1c(CC(C)C)csc1/N=C/C1C(=O)CC(C)(C)CC1=O	-2	-2	5.5*	0	-1	0
CC#CCc1cc2ccccc2c(=O)o1	3	0	4.6*	1	-1	-1
CC(=O)NS(=O)(=O)c1ccc(NS(=O)(=O)c2ccc3ccccc3c2)cc1	0	0	4.7*	0	-1	-1
CC1CCCC(NC(=O)CNC(=O)c2cccs2)C1C (stereo not drawn)	1	0	5.2*	1	-1	-1
